# From ChEMBL document CHEMBL3988442, “University of Dundee, Small-Polar-MMV Screening Library” (2021)
# Hit rate of the full screen: of about 66,000 compounds, about 960 (1.5%) showed an effect of 50% or more. Shown is part of a subset that was picked to be rich in strong results.
# Test system: Trypanosoma brucei
# Assay: Trypanosoma brucei 72 hour study
# Format: functional, organism-based
# Parameters: scale not given: in the data most compounds retested in dose-response had high values
structure (smiles),measurement,setting,value
CC(C)c1cc(NC(=O)c2ccc([S+]([O-])C(C)C)cc2)[nH]n1 (stereo not given),Percent Effect,"30.3 µM, […]",80.42%
same,Percent Effect,"10 mM, 10 mM as filed; unlikely as a test dose",77.43%
CC(C)c1cc(NC(=O)c2ccc(C(=O)NC(C)(C)C)cc2)[nH]n1,Percent Effect,"30 µM, 30.03 µM",33.13%
Cc1ccc(C(=O)Nc2cc(C(C)C)n[nH]2)cn1,Percent Effect,"30 µM, 30.03 µM",54.96%
CC(C)c1cc(NC(=O)c2cccnc2)[nH]n1,Percent Effect,"30.3 µM, […]",11.06%
same,Percent Effect,"10 mM, 10 mM as filed; unlikely as a test dose",-25.28%
CC(C)c1cc(NC(=O)Cn2cnc3ccccc3c2=O)[nH]n1,Percent Effect,"30 µM, 30.03 µM",1.416%
Cc1ccc(CC(=O)Nc2cc(C(C)C)n[nH]2)cn1,Percent Effect,"30.3 µM, […]",101.5%
same,Percent Effect,"10 mM, 10 mM as filed; unlikely as a test dose",101.9%
CC(C)c1cc(NC(=O)c2ccncc2)[nH]n1,Percent Effect,"30.3 µM, […]",16.87%
same,Percent Effect,"10 mM, 10 mM as filed; unlikely as a test dose",-12.06%
CC(C)c1cc(NC(=O)c2ccc(NC3CC3)nc2)[nH]n1,Percent Effect,"30 µM, 30.03 µM",40.22%
NCc1cnn(-c2ccccc2C(=O)NCc2ccccn2)c1,Percent Effect,"30.3 µM, […]",5.478%
O=C(O)C(F)(F)F.O=C1CC2(CCN(Cc3ccco3)C2)CN1c1ccc2c(c1)OCO2 (stereo not given),Percent Effect,"30 µM, 30.03 µM",43.65%
CN(C)C(=O)CN1C(=O)CCC12CCN(Cc1cccn1C)CC2.O=C(O)C(F)(F)F,Percent Effect,"30.3 µM, […]",-2.653%
COc1ccc([C@@H]2CN(C(=O)CCC(F)(F)F)C[C@H]2NC(C)=O)cc1,Percent Effect,"30 µM, 30.03 µM",98.96%
COc1ccc([C@@H]2CN(C(=O)CS(C)(=O)=O)C[C@H]2NC(C)=O)cc1,Percent Effect,"30 µM, 30.03 µM",-86.91%
CCOCC(=O)N1C[C@@H](NC(C)=O)[C@H](c2ccc(OC)cc2)C1,Percent Effect,"30 µM, 30.03 µM",-1.358%
COc1cccc(CN2CCCC3(CCN(C(=O)c4ccco4)C3)C2)c1 (stereo not given),Percent Effect,"30.3 µM, […]",7.427%
COc1cccc(CN(C)C(=O)CN2CC(n3nc(C)cc3C)C2)c1,Percent Effect,"30 µM, 30.03 µM",1.154%
Cc1cc(C)n(C2CN(CC(=O)N(C)Cc3ccsc3)C2)n1,Percent Effect,"30 µM, 30.03 µM",62.05%
Cc1cc(C)n(C2CN(CC(=O)N(C)Cc3cnn(C)c3)C2)n1,Percent Effect,"30 µM, 30.03 µM",17.09%
O=C(O)C(F)(F)F.O=C([C@H]1C[C@H]2OCC[C@H]2N(Cc2ccc(F)cc2)C1)N1CCCCO1,Percent Effect,"30.3 µM, […]",-288.9%
Cc1ccc(CNCc2nccn2C)c(OC(C)(C)C)c1,Percent Effect,"30 µM, 30.03 µM",-9.651%
CCn1ccnc1CNCc1ccc(C)cc1OC(C)(C)C,Percent Effect,"30 µM, 30.03 µM",59.89%
Cc1ccc(CNC(=O)NCc2nccn2C)c(OC(C)(C)C)c1,Percent Effect,"30 µM, 30.03 µM",-10.65%
Cl.c1nc(N2CCOCC2)ncc1-c1cncn1CCCN1CCCCC1,Percent Effect,"30.3 µM, […]",-26.24%
CCn1cc(NC(=O)NCC(O)COc2ccccc2)cn1 (stereo not given),Percent Effect,10 µM,2.207%
CN1CCCCC1c1ncc2c(n1)CCN(CCCc1ccccc1)C2 (stereo not given),Percent Effect,"30.3 µM, […]",98.5%
CN1CCCCC1c1ncc2c(n1)CCN(Cc1ccc(F)cc1)C2 (stereo not given),Percent Effect,"30.3 µM, […]",42.96%
COc1ccc(CN2CCc3nc(C4CCCCN4C)ncc3C2)cc1 (stereo not given),Percent Effect,"30 µM, 30.03 µM",-5.648%
CN1CCCCC1c1ncc2c(n1)CCN(Cc1ccc(Cl)c(F)c1)C2 (stereo not given),Percent Effect,"30.3 µM, […]",88.41%
CN1CCCCC1c1ncc2c(n1)CCN(Cc1ccccc1Cl)C2 (stereo not given),Percent Effect,"30 µM, 30.03 µM",-6.551%
Cc1ncc2c(n1)CN(CCCc1ccccc1)CC2,Percent Effect,"30.3 µM, […]",13.17%
same,Percent Effect,"10 mM, 10 mM as filed; unlikely as a test dose",-28.02%
